The values below come from PubChem BioAssay (NCI).

Common to all, as to assay: NCI-60 one-dose screen, 48 h (100 = growth as untreated, 0 = no growth, -100 = all killed)
Details in all cases: 10 µM unless noted

In test [1] the test system is NCI-H23 lung.
For test [2], the system named is NCI-H226 lung.
Test [3] relates to NCI-H322M lung.
Test [4] concerns HOP-62 NSCLC.
The subject of test [5] is NCI-H460 lung.
Test [6] deals with HOP-92 NSCLC.
The test system of test [7] is A549/ATCC NSCLC.
The subject of test [8] is 786-0 renal.
The subject of test [9] is COLO 205 colon.
The test system of test [10] is NCI-H522 lung.

The panel holds about 83,000 compounds, 20% with a hit somewhere; the sample as a whole holds those more often.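 The endpoint reported here, percent growth, reads 100 for growth as untreated, 0 for no net growth and -100 for all cells dead.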 Values without a mark were called inactive. The source made the active and inactive calls. How the source made its calls: active means growth percent below 10; inactive means the rest.

Take `Oc1ccc(Nc2ccc3ccccc3c2)cc1`: the growth in test [1] is 69%; in test [2], 89.2%; in test [3], 33.9%; in test [4] it was 57.4%; in [5], 59.4%; in test [6], 55.9%. Besides, the growth in [7] was 55.3%; in test [8] it was 46.7%; in [9] it was 96.1%.

As for `O=C(O)c1ccc2c(c1)C(=O)c1ccccc1C2=O`, the growth was 103% in [1]; 92% in test [2]; 102% in test [3]; 90.9% in test [4]; 105% in test [5]; 93.9% in test [6]. Also, the figures for the growth in test [10], in test [8] and in test [9] were 98.6%, 103% and 100%, respectively.

As for `c1ccc(C2NCCNC2c2ccccc2)cc1` (stereo unspecified), the growth in test [1] was 103%; in test [2], 99.5%; in test [3], 100%; in test [4], 98.7%; in test [5], 109%; in test [6], 93.6%. For the same compound, the figures for the growth in [7], in test [8] and in test [9] were 98.1%, 107% and 103%, respectively.

On to `Cc1cc(C)c(C#N)c(Sc2nc(C)c([N+](=O)[O-])c(C)c2C#N)n1`, for which the growth was 60.2% in [1]; 111% in [2]; 83.6% in test [3]; 72.8% in [4]; 89.9% in test [5]; -1.8% (active) in test [6]. Moreover, the figures for the growth in test [7], in test [8] and in [9] were 77%, 103% and 37.8%, respectively.

With `Clc1ccccc1C(c1ccccc1)(c1ccccc1)n1ccnc1`, the growth is 41.9% in test [1]; 29.2% in test [2]; 61.8% in [3]; 34.3% in [4]; 51.4% in test [5]; 19.7% in test [6]. The growth was 28.1% in test [10], 48.3% in test [8] and 24% in test [9].

For the compound `NNc1ccc(Cl)cc1Cl`, the growth was 82.7% in [1]; 86.3% in test [2]; 77.3% in test [3]; 64.9% in test [4]; 97.5% in test [5]; 55.2% in test [6]. Besides, the growth was 53.6% in test [10], 86.5% in test [8] and 91.5% in test [9].

On to `CN=C(N)N/N=C(\C)c1ccc2c(c1)Cc1ccccc1-2`, for which the growth in test [1] was 10.7%; in test [2], -39.1% (active); in test [3], -85% (active); in test [4], -73.3% (active); in test [5], -97.9% (active); in [6] it was -8.45% (active). For the same compound, the figures for the growth in test [10], in [8] and in [9] were 12.2%, -77.9% (active) and -100% (active), respectively.

With `O=C(Cc1ccccc1)C(F)(F)F`, the growth was 103% in [1]; 105% in test [2]; 94.2% in test [3]; 102% in [4]; 103% in [5]; 104% in test [6]. Also, the growth in test [10] is 107%; in test [8], 94%; in test [9], 104%.

As for `S=C(S)OCN1CCOCC1`, the growth was 93.8% in [1]; 97% in test [2]; 98% in [3]; 108% in test [4]; 90.3% in [5]; 86.4% in [6]. Further, the growth in test [10] was 1.59% (active); in test [8], 108%; in test [9] it was 20.7%.

On to `CN1CCC(CN2c3ccccc3Sc3ccccc32)C1` (stereo unspecified), for which the growth in test [1] is 88.9%; in test [2], 111%; in test [3] it was 86.3%; in test [4], 91.5%; in test [5], 101%; in test [6], -0.214% (active). In addition, the growth is 86.2% in [10], 69% in [8] and 84.6% in [9].

In the case of `O=C/C=C/c1ccc([N+](=O)[O-])cc1`, the growth was 96.7% in [1]; 101% in test [2]; 104% in test [3]; 104% in test [4]; 106% in [5]; 117% in test [6]. Further, the growth in [10] is 97.3%; in [8], 102%; in test [9], 115%.

`COc1ccc2nc3cc([N+](=O)[O-])ccc3c(NNc3ccccc3)c2c1`: the growth in test [1] is 66.6%; in [2] it was 63.8%; in test [3], 86.9%; in test [4] it was 37%; in [5] it was 82.4%; in test [6] it was 14.8%. The growth in test [10] is 85%; in test [8], -18.8% (active); in test [9] it was 99.8%.

Turning to `N#CC(I)CS(=O)(=O)c1ccccc1` (stereo unspecified), the growth in test [1] is 101%; in test [2], 105%; in [3], 124%; in test [4], 98.6%; in test [5], 114%; in test [6], 94.5%. The growth in test [10] was -80.6% (active); in test [8] it was 107%; in test [9] it was -27.5% (active).

For the compound `Nc1nc2ncc(CNc3ccc(C(=O)NC(CCC(=O)NC(CCC(=O)NC(CCC(=O)NC(CCC(=O)NC(CCC(=O)O)C(=O)O)C(=O)O)C(=O)O)C(=O)O)C(=O)O)cc3)nc2c(=O)[nH]1` (stereo unspecified), the growth in test [1] is 101%; in test [2], 113%; in [3], 97.5%; in test [4], 100%; in [5], 120%; in test [6], 95.3%. In addition, the growth in [10] is 96.9%; in test [8] it was 105%; in [9], 113%.

`CN(C)c1ccc(C(=C2C=CC(=[N+](C)C)C=C2)c2ccc(N(C)C)cc2)cc1`: the growth was -19.9% (active) in test [1]; -73.1% (active) in [2]; -42.2% (active) in test [3]; -75.5% (active) in test [4]; -39% (active) in test [5]; -70.1% (active) in test [6]. The growth is -44.9% (active) in test [10], -96.2% (active) in test [8] and -84.3% (active) in test [9].

For the compound `CC1(C)N=c2cc3c(cc2N1c1ccc(Cl)cc1)=Nc1ccccc1N3c1ccc(Cl)cc1`, the growth is 9.73% (active) in test [1]; 53% in [2]; 75.2% in test [3]; -19.2% (active) in [4]; 46.5% in test [5]; -26.6% (active) in test [6]. Further, the growth is -22.1% (active) in test [10], 11.8% in test [8] and 39.1% in test [9].

In the case of `O=C(c1ccccc1)c1ccc(O)c2ncccc12`, the growth in [1] was 19.9%; in test [2], 29.3%; in test [3], 44.6%; in test [4], 38.6%; in [5], 13.7%; in test [6] it was 49.6%. Also, the growth in [7] was 30.2%; in test [8], 31.6%; in [9] it was 104%.

Turning to `CN1CCC(c2ccccc2)(c2ccccc2)C(=O)C1`, the growth in test [1] is 80.1%; in test [2], 67.7%; in [3], 87.6%; in test [4] it was 107%; in [5], 98%; in [6], 89%. Further, the growth in test [10] was 75.4%; in test [8] it was 86.7%; in test [9], 98.4%.

Regarding `CCCCCC[C@@H](O)C/C=C\CCCCCCCC(=O)OCCOC`, the growth in test [1] is 101%; in [2], 101%; in test [3], 104%; in [4], 88.9%; in [5] it was 107%; in [6], 79.2%. For the same compound, the growth was 94.3% in [7] and 115% in test [9].

In the case of `CC(C)=C1C=C2CC[C@@H]3[C@](C)(CCC[C@@]3(C)C(=O)O)[C@H]2CC1`, the growth in test [1] is 101%; in test [2] it was 103%; in [3], 94.8%; in [4] it was 93.6%; in test [5] it was 106%; in test [6], 97.2%. For the same compound, the growth in test [10] is 96.2%; in test [8], 95.9%; in test [9] it was 107%.

As for `Cc1ccccc1N=C(N)Nc1ccccc1C` (tested in a mixture with another compound), the growth is 94.8% in test [1]; 97.1% in test [2]; 99.4% in test [3]; 84.7% in test [4]; 76.1% in [5]; 76.5% in test [6]. Further, the growth is 4.48% (active) in test [10], 73.9% in test [8] and 85.5% in [9].

Consider `Cc1cc(C(N)=O)cc(C)c1C(=O)OCCCl`, for which the growth is 104% in [1]; 105% in [2]; 97.2% in test [3]; 93.9% in test [4]; 101% in [5]; 90.1% in [6]. Besides, the values for the growth in test [10], in [8] and in [9] were 101%, 100% and 111%, respectively.

Take `O=[N+]([O-])c1ccc([I+]c2ccccc2)cc1`: the growth is -55.1% (active) in test [1]; -30.2% (active) in test [2]; 67.4% in [3]; -67.6% (active) in test [4]; 4.38% (active) in test [5]; 60.5% in test [6]. Further, the growth in test [10] was -87.8% (active); in test [8] it was -15.4% (active); in [9], -84.3% (active).

`CCN(CC)c1ccc(/C=C\C(=O)c2ccc(NC(C)=O)cc2)cc1`: the growth in test [1] is 75.2%; in [2], 99.6%; in test [3] it was 111%; in test [4], 56.2%; in [5] it was 82.2%; in test [6], 70.9%. In [7], the growth was 56.8%.

Regarding `O=C(c1ccccc1)c1cc2ccccc2oc1=O`, the growth in test [1] was 94.5%; in [2], 86.3%; in [3], 97.7%; in test [4], 88.6%; in test [5] it was 117%; in [6], 51.3%. The growth is 95% in test [10], 102% in test [8] and 119% in test [9].

Consider `CCc1cnc2ccccc2c1/C=C/c1ccc(N(C)C)cc1`, for which the growth in [1] was 65.2%; in test [2], 74.5%; in [3], 71.6%; in [4] it was 47.4%; in [5], 30.8%; in test [6], 60.1%. In addition, the results for the growth in [10], in [8] and in test [9] were 23.3%, 44% and 41.5%, respectively.

As for `Cc1cc(I)nc2ccccc12`, the growth in [1] is 95.1%; in [2], 104%; in test [3], 102%; in [4], 105%; in test [5], 106%; in test [6], 93.5%. Moreover, the growth in [7] was 111%; in [8], 105%; in test [9], 106%.

On to `Cc1nn(CCO)c(C)c1N=[N+]([O-])c1c(C)nn(CCO)c1C`, for which the growth in [1] was 87%; in test [2], -28.5% (active); in test [3] it was 98.5%; in test [4], 88.1%; in [5], 76.3%; in test [6], -47.7% (active). The values for the growth in [10], in test [8] and in test [9] were -78% (active), -82.3% (active) and -85.6% (active), respectively.

For `S=c1[nH]c2cc(Cl)ccc2s1`, the growth in [1] is 105%; in test [2], 91.4%; in test [3], 94.4%; in test [4] it was 98.1%; in test [5] it was 118%; in test [6], 68.4%. Besides, the growth in test [7] was 108%; in test [8] it was 107%; in test [9], 92.9%.

As for `COc1c(C)c2c(c(O)c1C/C=C(\C)CCC(=O)O)C(=O)OC2`, the growth is 33.9% in test [1]; 58.8% in [2]; 38.3% in test [3]; 46.6% in test [4]; 9.24% (active) in test [5]; 73.9% in test [6]. The growth in test [10] was 19.4%; in test [8], 21.3%; in [9], 39.3%.

In the case of `[Cl-].[Rh+3].c1ccc(-c2ccnc3c2ccc2c(-c4ccccc4)ccnc23)cc1.c1ccc(-c2ccnc3c2ccc2c(-c4ccccc4)ccnc23)cc1.c1ccc(-c2ccnc3c2ccc2c(-c4ccccc4)ccnc23)cc1`, the growth in test [1] is 86.6%; in test [2] it was 107%; in test [3], 105%; in test [4], 92%; in [5] it was 92.4%; in test [6], 80.9%. Also, the growth was 42.1% in test [10], 84.8% in [8] and 64.6% in test [9].
